The values that follow come from PubChem BioAssay (EPA / NIEHS).

Activity calls are given as the source filed them. How the source made its calls: active means hit-call score of the fitted dose curve at least 0.9, where 1 is the maximum; inactive means score below 0.9.

Read-out in the assay: sulfotransferase 2A1 (SULT2A1), SULT2A1 (gene 6822)
The experiment in a line: LTEA_HepaRG_SULT2A1: Life Technologies and Expression Analysis (LTEA) Assay for sulfotransferase 2A1 (SULT2A1) using HepaRG (AID 2283531). The settings on record: mRNA level, 48 h; actives raise or lower the signal. The procedure: LTEA_HepaRG is a cell based, multiplexed-readout assay that uses HepaRG, a human liver cell line, with measurements taken at 48 hours after chemical dosing on a 96-well plate.LTEA_HepaRG_SULT2A1 is one of 102 assay component(s) measured in the LTEA HepaRG cell culture assay. It is a marker of NR mediated transport.Data from the assay component LTEA_HepaRG_SULT2A1 was analyzed into 1 endpoint. This assay endpoint, LTEA_HepaRG_SULT2A1, was analyzed with bidirectional fitting relative to DMSO as the negative control and baseline of activity. Using a type of inducible reporter, measures of mRNA induction for gain or loss-of-signal activity can be used to understand regulation of transcription factor activity. To generalize the intended target to other relatable targets, this assay endpoint is annotated to the transferase intended target family, where the subfamily is sulfotransferase.
A total of 1060 chemcials from the ToxCast library were tested in eight-point concentration-response experiments. Cell culture and cytotoxicity assays were conducted at Thermo Fisher Scientific's Custom Services facility (Madison, WI). A single lot of human HepaRG cells (Thermo Fisher Scientific, Frederick, MD) was used for the cell culture experiments. 96-well format collagen type I coated plates of human HepaRG cells were prepared using established methods. Briefly, cryopreserved HepaRG cells were thawed, plated at a density of approximately 100,000 cells/well in HepaRG Thaw, Plate, and General Purpose media (HPRG770, Thermo Fisher Scientific), and incubated for 48 hours. 0.5% DMSO was selected as vehicle control to balance the requisite need of DMSO in HepaRG cultures to maintain differentiation (for example, baseline metabolism, proportions of hepatocytes vs. cholangiocytes), while enabling further hepatic receptor pathway activation (for example, PXR and CAR) in response to chemical exposure. 48 hours after plating, the culture medium was replaced with HepaRG Serum-Free Incudtion Media. Cells were exposed to each test chemical in duplicate and maintained in CO2 incubators for another 48 hours. Chemical plates were thawed to room temperature and 200x concentrations of treatment groups were prepared. 8-point conentration-reponse curves were made with the highest exposure at 100 uM, followed by half-log dilutions, all in 0.5% DMSO. Each test plate contained variouse controls, induction positive controls (1mM phenobarbital), cytotoxicity positive controls ([…] aflatoxin B1), vehicle controls (0.5% DMSO), and total lysis controls (0.5% DMSO). Cell morphology images were taken using an Essen IncuCyte FLR automated microscope, with six 96-well plates imaged in about 24 minutes. Images were captured and exported and JPEG files. Spent culture media was transfered to black-well plates for the LDH assay, and remaining media was sorted at -80 C for later use. Cells were treated with RLT buffer and frozen until shipped for gene expression analysis. Total RNA was isolated from the cell suspension in 75 uL of Buffer RLT (Qiagen, Germantown, MD 20874) by Quintiles/Expression Analysis (Durham, NC) using a custom isolation procedure. Total RNA from each plate well was transferred to a preamplification plate. Fluidigm's 96.96 Dynamic ArrayTM (Fluidigm, Amsterdam, the Netherlands) technology was used for gene expression analyses by quantitative reverse transcription polymerase chain reaction (qRT-PCR, performed by Quintiles/Expression Analysis, Durham, NC)89. Standard TaqManTM Assays (Applied Biosystems/ThermoFisher Scientific, Foster City, CA) were used to assess the expression of 93 genes selected based on their selectivity and sensitivity to important hepatic receptors known to be modulated by environmental chemicals; importance in human hepatocyte functionality; and hepatotoxicity. […]
For `CC(C)(C)c1ccccc1`, the call was inactive.

On to `CO[C@@H]1COCC[C@@H]1N[C@@H]1CC[C@@](C(=O)N2CCc3ncc(C(F)(F)F)cc3C2)(C(C)C)C1`, for which the compound was classed as inactive.

With `COc1ccc(C(=O)Nc2nc3ccccc3c(NCc3ccccc3)c2C#N)cc1`, the AC50 is 21.2 µM (active).

Consider `O=C(N[C@@H](c1ccccc1)[C@@H]1CCCCN1)c1cccc(C(F)(F)F)c1Cl`, for which the half-maximal activity concentration (AC50) is 78.9 µM (active).

Take `CCc1nc(N)nc(N)c1-c1ccc(Cl)cc1`: the half-maximal activity concentration (AC50) is 1.33 µM (active).

As to `CC(=O)[C@@]1(O)CC[C@H]2[C@@H]3CCC4=CC(=O)CC[C@]4(C)[C@H]3CC[C@@]21C`, the compound was called inactive.

In the case of `O=C1NC(=O)C(c2ccccc2)(c2ccccc2)N1`, the concentration at half-maximal activity (AC50) was 50 µM (active).

With `CC(=O)OC1CC(C)OC(C)O1` (stereo not given), the compound was called inactive.

In the case of `Cc1ccc(C(C)(C)C)c(O)c1`, the outcome was inactive.

In the case of `CSc1ccc(Oc2ccc(S(N)(=O)=O)cc2CN(C)C)cc1C`, the call was inactive.

Consider `O=C(O)c1[nH]n(-c2ccc(S(=O)(=O)O)cc2)c(=O)c1N=Nc1ccc(S(=O)(=O)O)cc1`, for which the compound was called inactive.

For the compound `CCCC(=O)O`, the result was inactive.

Regarding `CCCC[C@H]1CN(CC2CCOCC2)C(=O)OC12CCN(C1(C)CCN(C(=O)c3c(C)ncnc3C)CC1)CC2`, the result was inactive.

In the case of `CC(C)NCC(O)c1ccc(O)c(O)c1` (stereo not given), the AC50 is 0.194 µM (active).

With `OCC(CO)n1cnc(-c2ccc(F)cc2)c1-c1ccnc(Oc2ccccc2)n1`, the compound was called inactive.

`O=C(O)CC(O)(CC(=O)O)C(=O)O`: the compound was classed as inactive.

As to `CCCCCCCCCCCCCCCCO`, the AC50 is 50 µM (active).

On to `O=C1c2c(O)cccc2Cc2cccc(O)c21`, for which the compound was called inactive.

For the compound `S=c1[nH]c2ccccc2s1`, the call was inactive.

As to `COC(=O)CCCC(=O)OC`, the call was inactive.

For the compound `CN(C)CCCN(C)CCCN(C)C`, the result was inactive.

Regarding `Cc1occc(=O)c1O`, the result was inactive.

As to `NCCOCCOCCN`, the result was inactive.

In the case of `CCCCC(CC)COC(=O)CCCCCCCC(=O)OCC(CC)CCCC` (stereo not given), the result was inactive.

For the compound `Cc1ccc(-c2cc(C(F)(F)F)nn2-c2ccc(S(N)(=O)=O)cc2)cc1`, the AC50 was 83.6 µM (active).

`COc1ccc(OC(F)(F)F)cc1CN[C@H]1CCCN[C@H]1c1ccccc1`: the AC50 is 81.2 µM (active).

In the case of `Cc1c(C)c2c(c(C)c1O)CCC(C)(COc1ccc(CC3SC(=O)NC3=O)cc1)O2` (stereo not given), the AC50 is 93.4 µM (active).

`Oc1ccccc1O`: the compound was classed as inactive.

On to `CC(N)=O`, for which the outcome was inactive.

Regarding `CCOCCOCCO`, the compound was called inactive.

As for `CCCCCCCCCCCCCCOS(=O)(=O)O`, the call was inactive.

For `O=C(O)c1cccnc1`, the compound was called inactive.

For `C/C=C/C=C/C(=O)O`, the outcome was inactive.

As to `O=[Si]=O`, the outcome was inactive.

On to `NC=O`, for which the compound was classed as inactive.

`O=C(Oc1ccccc1)c1cccc(C(=O)Oc2ccccc2)c1`: the call was inactive.

On to `C/C=C/c1ccc(OC)cc1`, for which the outcome was inactive.

For `O=NO`, the compound was classed as inactive.

Regarding `O=C(O)CN(CC(=O)O)CC(=O)O`, the outcome was inactive.

As for `CC(C)(O)c1ccc(CNC(=O)c2cccnc2Oc2ccc(F)cc2)cc1`, the compound was called inactive.
